Most compounds without a hit are left out; they make up all but 2.6% or so of the library.
Cruzain inh noDet – blocks cruzain activity in detergent-free assay; 200,000 compounds, 2.3% hits; AID 1476; P25779; purified cruzain, Z-FR-AMC fluorescence, no detergent; Potency, µM, hits mostly inhibitors; also: nearly all actives have a fitted effect of over 40% in size
Target sequence (P25779 123-467 limits assumed): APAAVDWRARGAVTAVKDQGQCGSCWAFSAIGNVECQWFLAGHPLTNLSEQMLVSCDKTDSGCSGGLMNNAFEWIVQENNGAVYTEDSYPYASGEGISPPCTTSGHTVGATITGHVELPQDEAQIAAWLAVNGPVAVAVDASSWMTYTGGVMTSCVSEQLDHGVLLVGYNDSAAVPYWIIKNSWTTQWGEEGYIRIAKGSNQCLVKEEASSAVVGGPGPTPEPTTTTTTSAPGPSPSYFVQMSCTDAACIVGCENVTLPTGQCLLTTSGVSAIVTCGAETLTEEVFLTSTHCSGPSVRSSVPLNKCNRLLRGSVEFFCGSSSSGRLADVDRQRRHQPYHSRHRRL
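Detergent-free condition (0.00005% Triton X-100) in acetate buffer pH 5.5 with DTT. 1.5 nM enzyme and compound were pre-mixed 15 min, then 2 uM Z-FR-AMC substrate added; reaction progress from fluorescence change between first and third reads (60 s).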
Cruzain inh Det – cruzain (T. cruzi) inhibition with detergent. purified cruzain, Z-FR-AMC fluorescence, 0.01% Triton. Potency, µM, most hits filed as inhibitors. 200,000 compounds, 0.43% hits. AID 1478; also: nearly all actives have a fitted effect of over 40% in size
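Purified cruzain (1.5 nM final) was preincubated with compounds for 15 min at room temperature in 100 mM sodium acetate pH 5.5, 5 mM DTT, 0.01% Triton X-100. Reaction started with 2 uM Z-FR-AMC; AMC fluorescence change over 60 s gave activity.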
Of the large screens only hits and unclear results are named; the others gave an inactive call. Calls follow the shape of the dose curve; as a rule, active = well fitted curve in the direction sought with a large enough effect; inconclusive = small, poorly fitted or top-dose-only effect, or another doubt; inactive = no such curve, though single readings can be large; an effect the other way counts as inactive or inconclusive.

O=C(CSc1nnc(C2CC2)n1Cc1ccccc1)c1cc2ccccc2o1	Cruzain inh noDet 15.8µM
O=C(Cn1c(=O)n(Cc2ccc3c(c2)OCO3)c(=O)c2ccccc21)Nc1cccc(Cl)c1	none
O=C(CN1CCOCC1)Nc1nc(-c2ccc3c(c2)CCN3S(=O)(=O)c2ccccc2)cs1	Cruzain inh noDet inconclusive
Cc1ccccc1CN1C(=O)C2(c3ccccc31)N(c1ccccc1)C(=O)CS2(=O)=O (configuration not stated)	none
Cc1oc2c(cc(NS(=O)(=O)c3ccc(F)cc3)c3ccccc32)c1C(=O)OCc1ccccc1	Cruzain inh noDet inconclusive
Cn1cc(C2=C(c3ccc(Cl)cc3Cl)C(=O)NC2=O)c2ccccc21	none
CCN1CCCC1Cn1cnc2c([nH]c3ccc(C)cc32)c1=O (configuration not stated)	none
CC(Nc1ncnc2c1cnn2-c1cccc(Cl)c1)c1ccccc1 (configuration not stated)	none
COc1ccc(OC)c(NC(=O)c2cnc(Nc3ccc(C)c(Cl)c3)c3ccccc23)c1	Cruzain inh noDet 6.31µM
O=C(N/N=C/c1cccc(Oc2ccc([N+](=O)[O-])cc2[N+](=O)[O-])c1)c1cncc(Br)c1	Cruzain inh noDet 25µM
CC(/C=N/NC(=O)c1cc(-c2ccc(Cl)cc2)nc2ccccc12)=C\c1ccco1	Cruzain inh noDet 7.94µM
Cc1cc(C)cc(NC(=O)CSc2oc(-c3ccccc3)nc2S(=O)(=O)c2ccccc2)c1	none
CN(C)c1cccc(C(=O)OCc2cc(=O)oc3cc(O)ccc23)c1	none
COCCN(CCOC)S(=O)(=O)c1ccc(C(=O)Nc2nc(-c3ccccc3)c(C(=O)c3ccccc3)s2)cc1	Cruzain inh noDet inconclusive
COc1ccc(C(CC(=O)Nc2ccc(F)cc2)c2ccccc2)cc1 (configuration not stated)	none
O=C(Nc1nc(-c2cc(Cl)sc2Cl)cs1)c1cccs1	Cruzain inh noDet inconclusive
CC(C)n1cc(/C=N/NC(=O)COc2cccc3cccnc23)c2ccccc21	Cruzain inh noDet inconclusive
Cc1cc2nc(/N=C(\N)NC(=O)N3c4ccccc4Sc4ccccc43)nc(C)c2cc1C	Cruzain inh noDet 16µM
CCc1nc2cccnc2n1-c1ccc(CC(=O)Nc2cccc(C)c2C)cc1	Cruzain inh Det 16µM
CC1Cc2ccccc2N1Cc1nc2cc(Cl)ccc2c(=O)[nH]1 (configuration not stated)	Cruzain inh noDet 25µM
CCOC(=O)c1c(N2C(=O)Nc3cc(Cl)c(Cl)cc3N2O)sc2c1CCCCC2	Cruzain inh Det 25µM
O=C(Nc1ccc(S(=O)(=O)Nc2ncccn2)cc1)c1cc(=O)c2ccccc2o1	none
Nc1nn(-c2ccccc2)nc1C(=O)OCc1c(F)cccc1Cl	none
CCN(CC)C(=O)CSc1nc(-c2ccc(C)cc2)nc2c1Cc1c(CO)cnc(C)c1O2	Cruzain inh noDet inconclusive
COc1ccccc1N(O)C1CC(=O)N(c2ccc(Br)cc2)C1=O (configuration not stated)	Cruzain inh noDet inconclusive
CCOc1ccc(NC(=O)CSc2ccc3ccccc3n2)cc1	none
N#Cc1c(NC(NC(=O)c2ccco2)C(=O)c2ccccc2)sc2c1CCCC2 (configuration not stated)	Cruzain inh noDet 25µM
CNC(=S)N/N=C/c1cn(Cc2c(F)cccc2Cl)c2ccccc12	Cruzain inh noDet 31.6µM
O=C(NC1CC(=O)N(c2ccc(Cl)cc2)C1)c1ccc2c(c1)OCO2 (configuration not stated)	none
O=C(CCN1C(=O)COc2ccccc21)NCc1ccco1	none
O=C(NCc1ccc(Cl)cc1)C1(c2cccs2)CCOCC1	none
C=CCn1c(=O)c2ccc(C(=O)NCc3ccccc3)cc2n(Cc2ccccc2Cl)c1=O	Cruzain inh noDet 25.1µM
COc1cc2oc(=O)cc(-c3ccc(-c4ccc(C)cc4)cc3)c2c(OC)c1OC	none
COc1ccc(N(C(=O)COc2ccc(Br)cc2)S(=O)(=O)c2ccc(C)cc2)cc1	none
Cc1ccc(C(=O)N/C(=C\c2ccc([N+](=O)[O-])cc2)C(=O)NCCc2ccccc2)cc1	Cruzain inh noDet inconclusive
COc1ccc2c(c1)CC(NC(=O)Nc1ccc(Br)c(C)c1)CO2 (configuration not stated)	none
Cc1ccc2nc(-c3ccc(SCC(=O)Nc4ccc5c(c4)OCCO5)nc3)[nH]c2c1	none
CCOC(=O)c1c(NC(=O)CSc2nc3ccccc3s2)sc(C(C)=O)c1C	none
CC1CCC(C(C)C)C(OC(=O)C2=C3c4ccccc4S(=O)(=O)N3CC2)C1 (configuration not stated)	Cruzain inh noDet 31.6µM, Cruzain inh Det inconclusive
CCCn1c(C)nc2c(NCCOC)nc(C)nc21	none
COc1ccc2nc(-c3ccco3)c(-c3ccco3)nc2c1	Cruzain inh noDet 3.98µM, Cruzain inh Det 11.2µM
CC(NC(=O)c1cc(-c2ccc(Br)cc2)on1)c1ccccc1 (configuration not stated)	Cruzain inh noDet 16µM
CCCCc1cc(=O)oc2c(CN3CCCC3)c(O)c(Cl)cc12	Cruzain inh noDet inconclusive, Cruzain inh Det 28.2µM

High-throughput results deposited in PubChem BioAssay by National Center for Advancing Translational Sciences (NCATS).
